Screens: PubChem BioAssay, National Center for Advancing Translational Sciences (NCATS)
p53ts 32C kill: kills p53ts cells at the permissive temperature; H1299-p53A138V at 32C, ATP luminescence viability, 24 h; Potency, µM (top dose mostly 46.1 µM), actives largely listed as cytotoxic; 0.93% of 130,000 active; AID 924; further: nearly all actives have a fitted effect of over 55% in size
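Cells: H1299 p53ts (A138V), 600/well, pre-incubated 16–30 h at 37C. Cpd up to 46 uM, 24 h, 32C. Readout: ATPlite luminescence, 20 min RT. Normalization: DMSO vs tamoxifen 100 uM. AC50 by Hill equation.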
FLuc inh: inhibitors of firefly luciferase; P08659; purified firefly luciferase, luminescence, 8 min; Potency, µM (top dose mostly 57.1 µM), most hits filed as inhibitors; 2.2% of 72,000 active; further: nearly all actives have a fitted effect of over 40% in size
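Here, luciferase activity is measured as luminescence following an 8 min room-temperature reaction at 10 uM ATP, pH 7.2. Every library sample is titrated.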
p53ts 39C tox: kills p53ts cells at the nonpermissive temperature; H1299-p53A138V viability at 39C, ATP luminescence, 24 h; Potency, µM (doses to about 46.1 µM), usual class: cytotoxic; 1.5% of 130,000 active; AID 902; further: nearly all actives have a fitted effect of over 55% in size
Hits are given with their value; [ ] = another dose, or the depositor's remark. Shown are actives, neighbours in structure and some others; about 2.6% of the full set was active somewhere. The call rests on the fitted dose curve; in most records, active means well fitted curve in the direction sought with a large enough effect; inconclusive means small, poorly fitted or top-dose-only effect, or another doubt; inactive means no such curve, though single readings can be large; an effect the other way counts as inactive or inconclusive.

`CCOC(=O)c1ccc(NC(=O)CSc2nccn2-c2ccc(OCC)cc2)cc1` gave p53ts 32C kill inactive and p53ts 39C tox inactive.
Screening O=C(O)c1cc(-c2ccco2)nc2ccccc12 returned p53ts 32C kill inconclusive, FLuc inh inactive and p53ts 39C tox inconclusive.
Screening COc1cccc(NS(=O)(=O)c2cn(C)c(=O)n(C)c2=O)c1 returned p53ts 32C kill 7.9µM, FLuc inh inactive and p53ts 39C tox 13µM.
Screening O=C(CSc1ccc(-c2nc3ccccc3[nH]2)cn1)N1CCN(C(=O)c2ccco2)CC1 returned p53ts 32C kill inconclusive, FLuc inh 20µM and p53ts 39C tox inactive.
`O=C(Nc1ccc2nc(-c3ccco3)[nH]c2c1)c1cccs1` gave p53ts 32C kill 10µM, FLuc inh 13µM and p53ts 39C tox 13µM.
For CCOc1ccc(CCNC(=O)CCCn2nc(C)c3sc4ccccc4c3c2=O)cc1 the results were p53ts 32C kill inactive and p53ts 39C tox inconclusive.
Screening Nc1ccc(-c2nc3c(Cl)c(N)ccc3[nH]2)cc1 returned p53ts 32C kill inconclusive, FLuc inh 16µM and p53ts 39C tox inconclusive.
`CC(=O)Nc1ccc2nc(-c3cccnc3)[nH]c2c1` gave p53ts 32C kill inactive, FLuc inh inactive and p53ts 39C tox inactive.
CCc1ccccc1Nc1nn2c(=O)c3ccc(C(=O)NCc4ccc(C)cc4)cc3nc2s1 was read as p53ts 32C kill inconclusive and p53ts 39C tox inactive.
`CC1=C(C(=O)Nc2ccc(C)c(C)c2)C2(CCCCCC2)OC1=O` gave p53ts 32C kill inactive.
`Cc1ccc(C)c2[nH]c(=O)c(CCNC(=O)c3cc4ccccc4o3)cc12` gave p53ts 32C kill inactive, FLuc inh inactive and p53ts 39C tox inactive.
`Cc1nnc(SCc2nnc(-c3ccccc3Br)o2)n1-c1ccccc1` gave p53ts 32C kill inactive, FLuc inh inactive and p53ts 39C tox inactive.
Screening COc1cccc(C(=O)Nc2ccc(C)cc2)c1 returned p53ts 32C kill 16µM, FLuc inh 10µM and p53ts 39C tox 16µM.
For CCCN1C(=O)C(Cc2nc3ccccc3c(=O)n2CC)c2cc(Br)ccc21 (centres undefined) the results were p53ts 32C kill inactive and p53ts 39C tox 10µM.
COc1ccc(S(=O)(=O)Nc2cc(-c3cn4ccc(C)cc4n3)ccc2C)cc1OC was read as p53ts 32C kill inactive and p53ts 39C tox inactive.
`O=C(O)c1cc(-c2ccccn2)n[nH]1` gave p53ts 32C kill inactive, FLuc inh inactive and p53ts 39C tox inactive.
COc1cc(NC(=O)c2cccs2)ccc1NC(=O)c1ccco1 was read as p53ts 32C kill inactive, FLuc inh inactive and p53ts 39C tox inactive.
Cn1c(/N=C/c2cccs2)nc2ccccc21 was read as p53ts 32C kill inactive and p53ts 39C tox inactive.
Screening O=C(Nc1cccc(NC(=O)c2cccs2)c1)c1ccco1 returned p53ts 32C kill inactive, FLuc inh inactive and p53ts 39C tox inactive.
For Cc1ccc(NC(=O)CN(C)S(=O)(=O)c2ccc3c(c2)n(C)c(=O)c(=O)n3C)cc1C the results were p53ts 32C kill inactive and p53ts 39C tox inactive.
For CCC(C(=O)NCCc1ccc(OC)c(OC)c1OC)n1nc(C)c2sc3ccccc3c2c1=O (centres undefined) the results were p53ts 32C kill inactive and p53ts 39C tox inactive.
For O=C(Nc1nnc(CCN2CCOCC2)s1)C1CCCCC1 the results were p53ts 32C kill inactive, FLuc inh 13µM and p53ts 39C tox inactive.
`CC(C)c1ccc(NC(=O)CN2C(=O)CCc3cc(S(=O)(=O)N4CCOCC4)ccc32)cc1` gave p53ts 32C kill inactive and p53ts 39C tox inactive.
Screening Nc1nc(-c2ccc3c(c2)CCCC3)cs1 returned p53ts 32C kill inconclusive, FLuc inh 13µM and p53ts 39C tox 13µM.
Screening C[C@@H](NC(=O)/C(C#N)=C/c1ccc(O)c(O)c1)c1ccccc1 returned p53ts 32C kill inactive, FLuc inh inactive and p53ts 39C tox inconclusive.
COc1ccc(-c2cn3cc(C)ccc3n2)cc1OC was read as p53ts 32C kill 10µM, FLuc inh 2.5µM and p53ts 39C tox 13µM.
`O=c1c(-c2cccc(F)c2)nc2cncnc2n1Cc1ccccc1Cl` gave p53ts 32C kill inactive, FLuc inh inactive[11.4 µM] and p53ts 39C tox inactive.
COc1cccc(-c2oc3ccc(C)cc3c(=O)c2O)c1 was read as p53ts 32C kill inconclusive and p53ts 39C tox 10µM.
For Cc1nnc(N2CCN(c3cccc(C(F)(F)F)c3)CC2)c2c1nnn2Cc1ccccc1 the results were p53ts 32C kill inactive and p53ts 39C tox inactive.
For COc1cccc(-c2cncnc2N(C)Cc2ccco2)c1 the results were p53ts 32C kill inactive, FLuc inh inactive[2.29 µM] and p53ts 39C tox inactive.
Screening COc1ccc(Br)cc1Cn1nnc(C(=O)Nc2ccc(C)cc2C)c1N returned p53ts 32C kill inactive and p53ts 39C tox inactive.
